Screens (PubChem)
FUS suppressor = rescues growth of FUS-expressing yeast. 390,000 tested, 0.24% active. Potency, µM (top dose mostly 76.6 µM), most hits filed as activators. S. cerevisiae FUS-expressing, growth rescue, OD600, 24 h;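 note: plate controls were DMSO vehicle for no effect and reference control for full effect; nearly all actives have a fitted effect of over 55% in size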
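Steps: raffinose overnight preculture; dilution to OD 0.005 in 2% galactose minimal medium; compound addition (concentration series); 24hr at 30C, 99% humidity; absorbance read at 600 nm.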
TDP-43 yeast inh = inhibitors of TDP-43 toxicity in yeast; 410,000 tested, 1.8% active; AID 652104; Potency, µM (highest dose often 46.1 µM), for inactives: at the top dose growth rescue (activation), hits mostly activators; TDP-43 expressing yeast growth rescue, BacTiter-Glo, 24 h; note: % of control where 0% means no effect; nearly all actives have a fitted effect of over 50% in size
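Growth rescue of TDP-43-toxic yeast measured as ATP luminescence (BacTiter-Glo). Cells grown to mid-log in raffinose, induced in galactose at OD600=0.02, exposed to compound 24 hr at 30 deg C.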
Abeta yeast res = A-beta toxicity reversal in yeast; yeast expressing A-beta42, growth rescue, OD600, 48 h; response scale: 0% DMSO, 100% iron-clioquinol control; Potency, µM (series often up to 46.1 µM), hits mostly activators; 410,000 tested, 0.063% active; note: nearly all actives have a fitted effect of over 55% in size
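Growth rescue measured by 600 nm absorbance after 48 h yeast culture at 30 C with compound. Values normalized between DMSO and an equimolar ferric chloride plus clioquinol control.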
aSyn rescue = alpha-synuclein toxicity inhibition in yeast; Yeast expressing alpha-synuclein, growth rescue, BacTiter-Glo, 24 h; Potency, µM (top dose mostly 46.1 µM), inactives show at the highest dose growth rescue (activation), hits mostly activators; 370,000 tested, 0.14% active; AID 652106; note: % of control where 0% means no effect; nearly all actives have a fitted effect of over 65% in size
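Rescue of yeast growth: cells expressing toxic alpha-synuclein, induced in galactose at OD600 0.02, incubated with compound 24 h at 30 C. ATP luminescence quantified growth; inhibitors of toxicity appear as activators.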
* marks the source's active call; other numbers are inactive results; i = inactive; ? = inconclusive; . = not tested or not shown; ! = not confirmed by another sample. Most compounds without a hit are left out; they make up all but 2.1% or so of the library. Calls come from the whole dose curve; as a rule, active = well fitted curve in the direction sought with a large enough effect; inconclusive = small, poorly fitted or top-dose-only effect, or another doubt; inactive = no such curve, though single readings can be large; an effect the other way counts as inactive or inconclusive. Potency is the fitted concentration of half-maximal effect.

SMILES | FUS suppressor | TDP-43 yeast inh | Abeta yeast res | aSyn rescue
COc1ccc(CCNC(=O)c2cnc3sc(N4CCCCCC4)nn3c2=O)cc1 | i | ? | i | .
COc1ccc2c(c1)CCC1C2CC[C@@]2(C)C1CC[C@@H]2NCCCCCCN1C(=O)C=CC1=O (stereo partly drawn) | . | . | . | -34.9%
Cc1c(C(c2ccc(Br)cc2)c2c(O)c3ccccc3oc2=O)c(=O)n(-c2ccccc2)n1C (stereo not drawn) | ? | 14.1µM*! | i | -3.8%
CC(C(=O)O)c1ccc(-c2ccccc2)c(F)c1 (stereo not drawn) | i | 15.8µM* | i | -11.6%
COC(=O)C1=C(c2ccccc2OCc2ccccc2)C[C@@H]2CC[C@H]1N2C(=O)NCc1ccc([N+](=O)[O-])cc1 | 28.2µM* | 23.1% | i | 14.0%
COc1ccc(CNC(=O)c2cnn3c(C)c(Cc4ccc(F)cc4)c(C)nc23)cc1 | i | ? | i | .
Cc1ccccc1CN1C(=O)C(C)N=C(c2ccccc2)c2ccccc21 (stereo not drawn) | i | 14.1µM* | i | .
Nc1ccc2c(c1)Cc1ccccc1-2 | i | -1.2% | i | 10.0%
CC(C(=O)c1ccc(Cl)cc1Cl)n1cncn1 (stereo not drawn) | i | 15.5% | i | 14.9%
C[C@@H]1CN([C@@H](C)CO)C(=O)CCCn2nncc2CO[C@@H]1CN(C)C(=O)Nc1ccc(N2CCCCC2)cc1 | i | 0.0% | i | -11.8%
COc1ccc(C(=O)Nc2ccc(Cl)cc2C(=O)c2ccccc2)c(OC)c1 | ? | 13.9% | i | .
CSc1ccc(C(c2c(O)c3ccccc3oc2=O)c2c(C)n(C)n(-c3ccccc3)c2=O)cc1 (stereo not drawn) | ? | -16.8% | i | 12.5%
COC(=O)C1=C(c2cccc(OCc3ccccc3)c2)C[C@@H]2CC[C@H]1N2C(=O)NCCOc1ccc(OC)cc1 | ? | 25.0% | i | -7.5%
CC(=O)NCC(N)C(=O)c1ccc(C)cc1 (stereo not drawn) | . | . | . | 0.7%
Cc1ccc(NC(=O)CN2C(=O)CN=C(c3ccccc3)c3cc(Cl)ccc32)cc1 | ? | 14.1µM* | i | ?
C#CC1(O)C=CC2C3CCC4=CC(=O)CCC4C3CCC21CC (stereo not drawn) | i | 14.1µM* | i | 16.2%
CC(C)(O)[C@@H]1C2OC(=O)[C@@H]1[C@]1(O)C[C@H]3O[C@]34C(=O)O[C@H]2[C@]14C (tested in a mixture with another compound) | . | . | . | 3.4%
C[C@]12CC[C@H](O)C[C@@H]1CC[C@@H]1[C@@H]2CC[C@]2(C)[C@@H](C(=O)O)C[C@@H]12 | i | ? | i | -6.9%
Nc1c(C(=O)OC2CCCCC2)c2nc3ccccc3nc2n1CC1CCCO1 (stereo not drawn) | i | 28.2µM* | i | 2.5%
